Screens deposited in PubChem by several laboratories.
The list is not random: actives were taken first. Their share in the collection is about 0.98%.
Calb biofilm kill = kills Candida albicans biofilms; C. albicans biofilm + clotrimazole, Alamar Blue; inhibition, % at 6 µM; hit rate 0.14% among 85,000; AID 834;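 active = inhibition above 20%; inactive = inhibition below 20%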;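 note: preformed 24 hr biofilms exposed to compound for 48 hr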
SDO1 yeast rescue = compounds rescuing growth of sdo1-depleted yeast, bone marrow failure model; S. cerevisiae sdo1-depleted JHY4D growth rescue, OD600 30 h; stronger effect = higher value; pdr5 snq2 efflux-pump mutant strain; z-score at 10 µM; hit rate 0.21% among 140,000;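 active = z-score above 3 at both the 24 hr and the 30 hr optical density reads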
MRP1 act = activates MRP-1; H69AR cells + doxorubicin, viability rescue, CellTiter-Glo; viability increase, % at 10 µM; hit rate 0.61% among 140,000; AID 799;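 active = viability gain under doxorubicin at or above a set limit, the compound median plus 3 SD, cut at about 4.7% in these data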;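 note: MRP-1 overexpressing cells given doxorubicin 25 µM after compound pretreatment; 18-22 h compound pretreatment then 72 h with doxorubicin before readout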
MRP reversal = MRP-mediated drug resistance reversal; H69AR cells + 2 uM doxorubicin, CellTiter-Glo, 72 h; differential viability (reversal), % at 10 µM; hit rate 0.04% among 85,000;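 active = viability drop by adding the cancer drug above about 55%, with treated viability meeting a 40% cutoff, limit read from the data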;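 note: larger differential means the compound sensitizes cells more to doxorubicin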
Of the large screens only hits and unclear results are named; the others gave an inactive call.

C=CCOC(=O)C(C#N)c1nc2ccccc2nc1N1CCN(c2ccccc2OCC)CC1 (centres undefined)	MRP1 act 5.2
COC(=O)c1ccc(NC(=O)C(=O)N2CCN(C(=S)Nc3cccc(OC)c3)CC2)cc1	MRP1 act 6.2 (no result: Calb biofilm kill, MRP reversal)
CCc1nccn1C(=O)c1cnn2c(C(F)F)cc(-c3ccc(C)cc3)nc12	MRP1 act 6.0 (no result: Calb biofilm kill, MRP reversal)
CCOC(=O)Nc1ccc(C)cc1C	none
CC1(C)Oc2ccccc2OC1(O)c1ccc2ccccc2n1 (centres undefined)	none (no result: Calb biofilm kill, MRP reversal)
Cn1cnc([N+](=O)[O-])c1Oc1ccc2ccccc2c1	none (no result: Calb biofilm kill, MRP reversal)
Cc1nc(=O)c(-c2ccccc2)c(C)n1-c1ccc(S(N)(=O)=O)cc1	MRP1 act 6.8
COc1ccc(O[C@H]2C=C[C@@H](c3ccccc3)O[C@@H]2CO/N=C(\C)CCN2CCCCc3nc(C)c(C)cc32)cc1	none (no result: Calb biofilm kill, MRP reversal)
CCCc1nnc(SCC(=O)N2CCCCC2)n1CC1CCCO1 (centres undefined)	none
C/C(=N\NC(=O)c1ccc(Cn2cc([N+](=O)[O-])cn2)o1)c1cccc(NC(=O)c2cccnc2)c1	MRP1 act 20 (no result: Calb biofilm kill, MRP reversal)
Cc1cc(C)cc(-c2nc(-c3ccncc3)no2)c1	Calb biofilm kill 21
Cc1cc2n(n1)C(c1ccccc1)CC(c1ccc(Br)cc1)=N2 (centres undefined)	MRP1 act 5.5 (no result: Calb biofilm kill, MRP reversal)
CCCN(CC(=O)Nc1ccccc1C)C(=O)/C=C/c1cccs1	none (no result: Calb biofilm kill, MRP reversal)
O=C(NCCc1ccc(Cl)cc1)C1CCCN(S(=O)(=O)c2cnc[nH]2)C1 (centres undefined)	Calb biofilm kill 25
CCn1c2ccccc2c2cc(NC(C)=O)ccc21	Calb biofilm kill 44
CCn1nc(C)c(NC(=O)/C=C/c2ccc(OC)c(COc3ccc(Cl)cc3Br)c2)c1C	MRP1 act 7.2
O=C1CC(N2CCC(c3nc4ccccc4o3)CC2)C(=O)N1c1ccc(Cl)cc1 (centres undefined)	none (no result: SDO1 yeast rescue, MRP1 act)
CN(C)CC(C)(C)CNS(=O)(=O)c1cccc(Cl)c1Cl	none
CN1CCN(C(=O)C2CCC(CNS(=O)(=O)c3cccc4cccnc34)CC2)CC1 (centres undefined)	none
O=C(COc1ccc(Cl)cc1)NCc1nnc(SCC(=O)NCc2ccc3c(c2)OCO3)o1	MRP1 act 5.8
CCOC(=O)Cc1csc(NC(=O)c2c(-c3ccccc3)noc2C)n1	MRP1 act 4.9
Cc1ccc(NC(=O)C(=O)NCc2ccc(/C=C(/C#N)C(=O)NCc3cccnc3)o2)cc1C	none (no result: Calb biofilm kill, MRP reversal)
O=C(NCc1ccc(Cl)cc1)C(=O)NCC1OCCN1C(=O)c1cccs1 (centres undefined)	MRP1 act 6.4 (no result: Calb biofilm kill, MRP reversal)
C/C(=N\OC(=O)c1cccc(C)c1)c1sc(-c2ccccc2)nc1C	MRP1 act 4.7 (no result: Calb biofilm kill, MRP reversal)
C=C(Cl)COc1ccc2c(CCCC)cc(=O)oc2c1	MRP1 act 6.2
COc1ccc(/C=N/OCC(=O)NCc2cccs2)c(OC)c1	none (no result: Calb biofilm kill, MRP reversal)
CN1C(=S)N(c2ccccc2)C(=O)/C1=C/c1ccco1	none (no result: Calb biofilm kill, MRP reversal)
COc1ccc(Cc2nc3ccccc3n2CC(=O)N/N=C/c2ccc(C)cc2O)cc1OC	none (no result: Calb biofilm kill, MRP reversal)
Cc1cc2cc(CNC(=S)Nc3ccc(OC(F)(F)F)cc3)ccc2[nH]1	none (no result: Calb biofilm kill, MRP reversal)
O=C(CCn1cnc2ccccc2c1=O)Nc1ccc(Cl)c(Cl)c1	Calb biofilm kill 41
O=C(NCc1ccc(F)cc1)c1noc2c1CCCC2	MRP1 act 4.9
CC(=O)Nc1nc(C)c(Oc2ccc(Cl)cc2Cl)c(=O)[nH]1	MRP1 act 32
O=C(COc1ccc(Cl)cc1)NCc1nnc(SCC(=O)N2CCCCC2)o1	none
COCCCNC(=S)NC(=O)c1ccc(C)cc1	none (no result: Calb biofilm kill, MRP reversal)
CCNc1ccc(C(=O)OCC(=O)c2cc(C)n(Cc3ccc4c(c3)OCO4)c2C)cc1[N+](=O)[O-]	MRP1 act 5.2 (no result: Calb biofilm kill, MRP reversal)
CCOc1ccccc1N1CCN(c2nc3ccccc3nc2C(C#N)C(=O)OC(C)C)CC1 (centres undefined)	none (no result: SDO1 yeast rescue, MRP1 act)
CCOC(=O)/C=C1\Nc2ccccc2OC1=O	none (no result: Calb biofilm kill, MRP reversal)
COc1cc(NC(=O)CSc2nccc(C)n2)c(C(=O)O)cc1OC	none
CCOC(=O)c1cnc2c(-c3cccc(Br)c3)cnn2c1C	none (no result: Calb biofilm kill, MRP reversal)
Cc1cc(C)c(COc2ccc(/C=N/n3c(C)n[nH]c3=S)cc2)c(C)c1	none (no result: Calb biofilm kill, MRP reversal)
Cc1ccc(/C=C2\SC(=S)N(CCCC(=O)Nc3nccs3)C2=O)cc1	MRP1 act 5.3 (no result: Calb biofilm kill, MRP reversal)
CC1=NN(C(N)=S)C(=O)C1N=Nc1ccccc1C (centres undefined)	MRP reversal 91
CC(c1ccccc1)N1CCn2c(nc3cc(NC(=O)NC4CCCCC4)ccc32)C1 (centres undefined)	none
O=C(Nc1nc(-c2ccc(Oc3ccccc3)cc2)cs1)C1=COCCO1	MRP1 act 7.1 (no result: Calb biofilm kill, MRP reversal)
CC1(C)Cc2c(sc3nnn(Cc4ccc(Cl)cc4)c(=O)c23)CO1	MRP1 act 7.4 (no result: Calb biofilm kill, MRP reversal)
Cc1cccc2cc(C#N)c(SCC(=O)NCC3CCCO3)nc12 (centres undefined)	none
COc1ccccc1NS(=O)(=O)c1ccc2c(c1)n(C)c(=O)n2C	none (no result: Calb biofilm kill, MRP reversal)
O=C(Nc1nnc(COc2ccc(Cl)cc2)s1)C1CCCO1 (centres undefined)	MRP1 act 8.9
CCc1nccn1C(=O)c1cnn2c(C(F)F)cc(-c3ccccc3)nc12	none (no result: Calb biofilm kill, MRP reversal)
Cc1cc(NC(=O)c2cc(C(C)C)on2)nn1Cc1ccc(Cl)cc1	MRP1 act 6.7
Cc1csc(C(C#N)C(=O)c2cc3ccccc3o2)n1 (centres undefined)	MRP1 act 6.1
CCOC(=O)c1ccc(N2CN=C3SCC(=O)N3C2)cc1	MRP1 act 5.8
O=C(O)c1ccc(N/N=C/c2ccc(F)c(F)c2)cc1	MRP1 act 7.3 (no result: Calb biofilm kill, MRP reversal)
COc1ccc(S(=O)(=O)Nc2ccc(N(C)C(C)=O)cc2)cc1	Calb biofilm kill 42
Cc1cccc(NC(=O)Cn2c(=O)n(Cc3ccco3)c(=N)c3c4c(sc32)COC(C)(C)C4)c1	MRP1 act 9.4
CCOC(=O)c1c(C)c(C(=O)NCc2ccc3c(c2)OCO3)c(C)n1CC	none
N#CCSc1nc2cc(C(=O)N3CCC(C(N)=O)CC3)ccc2c2nc3ccccc3n12	MRP1 act 6.1
COc1ccc(C(=O)COC(=O)CNC(=O)c2cc(OC)cc(OC)c2)cc1	none (no result: Calb biofilm kill, MRP reversal)
CCN(CC)CCN(Cc1cc2cc(C)cc(C)c2[nH]c1=O)C(=S)NCc1ccco1	MRP1 act 23 (no result: Calb biofilm kill, MRP reversal)
O=C(NCCc1ccc(Cl)cc1)c1nnc(Cc2ccc(Cl)cc2)o1	none
COc1ccc(Cc2nnc(N/N=C/c3ccc(O)cc3O)[nH]c2=O)cc1OC	MRP1 act 6.0 (no result: Calb biofilm kill, MRP reversal)
Cc1cc(C)nc(N/N=C/c2ccccc2)n1	none (no result: Calb biofilm kill, MRP reversal)
Cc1cc(N/N=C/c2ccccc2Cl)nc(NCc2ccccc2)n1	MRP1 act 7.1 (no result: Calb biofilm kill, MRP reversal)
Cc1ccc(NC2=CC(=O)CC(c3ccccc3)C2)cc1 (centres undefined)	none (no result: Calb biofilm kill, MRP reversal)
C/C(=N\NC(=O)c1ccc(Cn2cc(Br)cn2)o1)c1cccc(NC(=O)C(C)(C)C)c1	none (no result: Calb biofilm kill, MRP reversal)
Cc1cccc(C(=O)NNC(=O)CN2C(=O)c3ccccc3C2=O)c1	MRP1 act 4.8 (no result: Calb biofilm kill, MRP reversal)
O=C1/C(=C\c2ccco2)SC(=S)N1c1ccc(O)cc1	MRP1 act 5.2 (no result: Calb biofilm kill, MRP reversal)
CCC(C)N=C1CC(C)(C)CC(=O)/C1=C(/O)Cc1ccccc1 (centres undefined)	none (no result: Calb biofilm kill, MRP reversal)
CCc1nnc(NC(=O)c2ccc(S(=O)(=O)NCC(C)C)cc2)s1	MRP1 act 9.6 (no result: Calb biofilm kill, MRP reversal)
Cc1cc2cc(CN(Cc3cccs3)S(=O)(=O)c3ccc4c(c3)OCCO4)c(=O)[nH]c2cc1C	none (no result: Calb biofilm kill, MRP reversal)
CC(O)(CS(=O)(=O)Cc1ccccc1)C(=O)Nc1cccc(C(F)(F)F)c1 (centres undefined)	none (no result: Calb biofilm kill, MRP reversal)
C[C@@H](C(=O)Nc1ccc2ccccc2c1)[C@H]1C[C@]1(C)[C@H](NC(=O)c1cccnc1)c1ccccc1	SDO1 yeast rescue 7.2 (no result: Calb biofilm kill, MRP reversal)
